# Assay results taken from PubChem BioAssay AID624297 (National Center for Advancing Translational Sciences (NCATS), 2012).
# Among all 340,000 compounds or so, about 6,200 (1.8%) were called active. Not shown: some 10% with an inconclusive outcome. This excerpt belongs to a sample that is enriched for actives. A number with no mark means an inactive call. Calls follow the shape of the dose curve; as a rule, active = well fitted activation curve with a large enough effect; inconclusive = small, poorly fitted or top-dose-only effect; inactive = no such curve, though single readings can be large or run the other way.
# Assay: A quantitative high throughput screen for small molecules that induce DNA re-replication in SW480 colon adenocarcinoma cells. Also: nearly all actives have a fitted effect of over 55% in size. As to re-replication activation: % of control where 0% means no effect.
# Settings: Hoechst DNA content imaging, 48 h; series mostly up to 46.1 µM; re-replication activation: at the top concentration
# Source text: H Molecular Libraries Probe Production Network [MLPCN] NIH Chemical Genomics Center [NCGC] MLPCN Grant: Fast Track K99 CA136555 Assay Provider: Melvin DePamphilis, NICHD, NIH Assay Overview Eukaryotic cells normally restrict genome duplication to once per cell division. When this process is aberrant, DNA re-replication occurs when cells reinitiate DNA replication before the first round of replication is complete. DNA re-replication induces the DNA damage response, arrests cell proliferation, and triggers apoptosis. The cell cycle components cyclin A, Cdt-1, Cdc6 and geminin are critical regulators of this process and their misregulation results in DNA re-replication in normal and cancer cells. To identify compounds that induce re-replication in normal cells, an image-based assay was used to measure DNA content of nuclei, as detected by the fluorescent DNA binding dye, Hoechst. Cell nuclei were imaged by a fluorescence scanning plate imager and compounds that induce DNA re-replication were identified by the increase of nuclei with elevated fluorescence intensity
# For screening, 250 cells in 5 uL/well were dispensed into black clear 1536-well plates (Aurora) using a solenoid-based dispenser. Following transfer of 23 nL compound or DMSO vehicle by a pin tool, the plates were incubated 48 hr at 37 C and 5% CO2. After addition of 1 uL/well Hoescht stain, the plates were incubated 40 min at 37 C, 5% CO2 and total intensity of fluorescent objects (nuclei) were enumerated by an Acumen Explorer Ex3 (TTP LabTech) fluorescence scanning plate imager (405 nm excitation, 500-530 nm emission). Keywords: NIH Roadmap, MLPCN, MLI, MLSMR, qHTS, NCGC, DNA replication, cancer
# Potency is read from the fitted curve at half-maximal effect.
Structure (SMILES),re-replication activation,Potency
C#CCOCCOCCOCCNc1nc(N2CCOCC2)nc(N2CCN(C(=O)[C@H](Cc3ccc(O)cc3)n3cc(CCO)nn3)CC2)n1,-5.18%,–
CCCN1C2CCCC1CC(NC(=O)NC13CC4CC(CC(C4)C1)C3)C2 (stereo not drawn),-6.15%,–
CCCN(CCC)S(=O)(=O)c1cc2c(cc1Br)CCN2C(=O)CC,-0.545%,–
CCOC(=O)C1=C(c2ccccc2)NC(=S)NC1c1ccc(Cl)cc1 (stereo not drawn),-90.1%,–
Cc1ccc(SCc2c(C(=O)N/N=C/c3cccnc3)nnn2-c2nonc2N)cc1,-16.9%,–
O=C(CN1C(=O)/C(=C\c2ccccc2F)SC1=S)Nc1nc2ccccc2s1,-5.4%,–
COc1ccc(CNCCCn2cnc3c(OCc4ccccc4)ncnc32)cc1,-0.249%,–
CCC(=O)Nc1sc(C(=O)Nc2ccccc2)c(C)c1C(=O)OC,–,20.6 µM (active)
COc1cc(OC)c(/C=N/NC(=O)c2ccc([N+](=O)[O-])cc2)cc1Br,-8.94%,–
O=C1c2ccccc2[C@@H]2C[C@@H](O)[C@H](Nc3ccccc3Cl)CCN12,7.29%,–
O=C(/C=C/c1cccc(C(F)(F)F)c1)N1CCN(c2ccccn2)CC1,–,4.61 µM (active)
COc1ccc(CCNC(=O)C(Sc2ccccn2)c2ccccc2)cc1OC (stereo not drawn),-1.45%,–
CCCCCCc1cc2cc(-c3nnc(-c4ccccc4)o3)c(=O)oc2cc1O,–,3.55 µM (active)
COc1cc(C(=O)NC2CCN(C)CC2)ccc1Nc1ncc2c(n1)N(C1CCC(O)CC1)CCC(=O)N2C (stereo not drawn),-0.0388%,–
Cc1ccc(/C=N/NC(=S)Nc2cccc(S(=O)(=O)N(C)C)c2)o1,–,23.1 µM (active)
Cc1cc(C)nc(N/N=C/c2c(CO)cnc(C)c2O)n1,–,11.6 µM (active)
CC(Sc1nncn1C)C(=O)NCCC1=CCCCC1 (stereo not drawn),-0.473%,–
O=S1(=O)CSCS(=O)(=O)C1,-1.95%,–
Cc1nc(Cl)cc(N/N=C/c2ccccc2)n1,-0.738%,–
CN(C)C(=O)CCc1ccc2c3c([nH]c2c1)[C@]1(C)[C@@H](C(=O)N2CCOCC2)C[C@H](CC(=O)NCCc2ccccn2)C(=O)N1CC3,2.59%,–
FC(F)(F)c1nnc2c3ccccc3c(Cl)nn12,–,2.59 µM (active)
Cc1ccc(SCC(=O)N2CCN(c3ccc(F)cc3)CC2)cc1,2.77% [at 1.84 µM],–
Cc1ccnc(SCC(=O)Nc2cccc(S(=O)(=O)N3CCOCC3)c2)n1,-9.84%,–
CCNc1nc(NCC)nc(N/N=C/c2ccc(O)c(OC)c2)n1,-6.79%,–

Structure (SMILES),re-replication activation,Potency
CCOC(=O)C1CCCN(C(=O)C2CCN(S(=O)(=O)c3ccc(Cl)c(C(F)(F)F)c3)CC2)C1 (stereo not drawn),-0.268%,–
O=C(CN1C(=O)NC2(CCCC2)C1=O)Nc1cc(C(F)(F)F)ccc1N1CCOCC1,-2.75%,–
O=C(/C=C/c1ccc(N2CCOCC2)cc1)c1ccccc1,-2.13%,–
Cc1ccc(S(=O)(=O)N2CCCCC2)cc1NC(=O)CCNC(=O)c1ccccc1,17%,–
COc1ccc(-c2c(C)cc3oc(=O)cc(-c4ccccc4)c3c2C)cc1F,40.3%,–
CCNC(=S)N1CCN(S(=O)(=O)c2ccc(Cl)s2)CC1,6.77%,–
O=C(c1[nH]ncc1-c1ccc(Cl)cc1)C1CO1 (stereo not drawn),–,16.4 µM (active)
Cc1cccn2c(=O)c3cc(C(=O)NCC4CCCO4)c(=N)n(Cc4ccc(F)cc4)c3nc12 (stereo not drawn),–,8.2 µM (active)
O=C(Nc1cccc(S(=O)(=O)N2CCCC2)c1)c1cncc(Br)c1,-1.35%,–
Nn1c(SCC(=O)NC2CCCc3ccccc32)nnc1C1CC1 (stereo not drawn),-5.75%,–
O=C(N[C@H]1C/C=C\C(c2cccc(F)c2)N(Cc2ccccc2)C(=O)C1)OCC1c2ccccc2-c2ccccc21 (stereo partly drawn),2.59%,–
CC(C)(C)OC(=O)C[C@H]1C/C=C\C[C@@H](CC(=O)N[C@H](CO)Cc2ccccc2)C(=O)NC[C@@H](c2ccccc2)OC1=O,-9.13%,–
COc1ccc(-c2cc(C(=O)NCCCn3ccnc3)no2)cc1,-4.18%,–
O=C(Cc1ccc(Cl)cc1)NC1CCS(=O)(=O)C1 (stereo not drawn),-9.59%,–
C=CCC[C@@H](Cc1ccc(F)cc1)C(=O)OC[C@@H](C)NC(=O)[C@H](CC=C)CC(=O)N(CCO)Cc1ccccc1,-0.963%,–
CN(C(=O)c1cccc(NC(=O)Cc2cccc(NC(=O)C3CCCN(C(=O)C4CC4)C3)c2)c1)C1CCC1 (stereo not drawn),3.52% [at 9.22 µM],–
Cc1ccc2c(c1)C1C[N+](C)(CC(=O)c3ccccc3)CCC1N2C(=O)c1ccccc1Cl (stereo not drawn),-5.17%,–
CC(=O)Oc1ccccc1C1=NN(C(C)=O)C(c2ccccc2)C1 (stereo not drawn),-16.4%,–
CC(C)(C)OC(=O)NNc1c2ccccc2nc2ccccc12,18.8%,–
CC12CCC(C(=O)N(c3cccc(Cl)c3)C1=O)C2(C)C (stereo not drawn),18.4%,–
C(=N/Nc1cc(N2CCOCC2)nc(N2CCOCC2)n1)/c1ccccc1,–,5.8 µM (active)
COc1cccc(CNc2nc(C(F)(F)F)nc3ccccc23)c1,33.5%,–
CC(C)[C@@H](C(=O)OCC(=O)c1ccc2c(c1)NC(=O)CO2)N1C(=O)c2ccccc2C1=O,-4.45%,–
COc1ccccc1-c1cc(C(=O)NCCCn2ccnc2)no1,-8.25%,–
